# Screening results as filed in PubChem BioAssay.
# The entries come from a sample that favours hits as a whole.
# Pf Dd2 growth: blocks in vitro growth of P. falciparum Dd2; P. falciparum Dd2 growth, SYBR Green, 72 h; Potency, µM (highest dose often 28.9 µM), without a hit: at the top dose activity, negative = inhibition, hits mostly inhibitors; hit rate 4.3% among 120,000; active means well fitted inhibition curve with a large enough effect;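 further: plate controls were DMSO vehicle for no effect and reference drug for full effect; nearly all actives have a fitted effect of over 65% in size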
#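 Infected erythrocytes (Dd2, 0.3% parasitemia, 2.5% hematocrit final) are added to compound in RPMI-1640/Albumax II medium, grown 72 h at 37C in low oxygen, then lysed with saponin/Triton-X containing SYBR Green and read by fluorescence.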
# Active calls of the source: *; i = inactive; [ ] = dose if it differs, or a comment. Potency means the concentration at half of the fitted maximal effect.
SMILES,Pf Dd2 growth
O=C(Cc1cccc(F)c1)N1CCC(c2n[nH]c(=O)n2Cc2ccc(F)cc2)CC1,-3%
COc1ccc(C(=O)Nc2ccc(-c3nnc4n3CCCC4)cc2)cn1,7.1µM*
CC(C)c1ccc(NC(=O)C2(Cc3cccnc3)CCCCC(=O)N2)cc1 (configuration not stated),-24%
COc1ccc2[nH]c3c(c2c1)CCNC31CCN(S(=O)(=O)c2c(C)nn(C)c2C)CC1,i
CCc1ccc(NC(=O)CSc2nc(-c3cccc(OC)c3)nc3c2Cc2c(CO)cnc(C)c2O3)cc1,3.5µM*
O=C(CC1N=C2c3ccccc3N=C(SCC(=O)Nc3ccccc3F)N2C1=O)NCc1cccs1 (configuration not stated),4µM*
CC(C)c1nc2c(NC(=O)c3cccc(Br)c3)cccn2n1,3.2µM*
COC(=O)C(=O)N[C@H]1C[C@@H](Cc2cc(CC(C)C)on2)C1(C)C,-8%[44.1 µM]
O=C(NCc1ccc(F)cc1)c1cc(Br)cn2ccnc12,-2%
Cc1ccc(S(=O)(=O)NC[C@H]2O[C@@H](CC(=O)N3CCCC3)[C@H](O)[C@@H]2O)cc1,29%[44.1 µM]
C=CCn1c(CN2CCC3(CC(=O)NC3=O)C2)nc2ccccc21 (configuration not stated),-8%
O=C1NCc2ccccc2CC12CCN(Cc1cc(F)ccc1F)C2 (configuration not stated),-16%
Cc1cc(C)n(-c2nnc(Nc3ccc(C(C)C)cc3)c3ccccc23)n1,6%
COc1ccc(C(CNC(=O)COc2cc(C)cc(C)c2)N2CCOCC2)cc1 (configuration not stated),-21%
C#CCNC(=O)c1nc(-c2ccc(Cl)nc2)c2ccccn12,-26%
Cc1ccc(-c2nnc(Nc3ccccc3)c3ccccc23)cc1S(=O)(=O)N1CCN(C)CC1,-11%
CCN1C(=O)c2ccccc2Sc2ccc(NC(=O)c3ccc(Cl)cc3)cc21,i
COc1ccc(N2CC(C(=O)N3CCC(C(=O)NCc4cccc(Cl)c4)C3)NC2=O)cc1 (configuration not stated),-14%
FC(F)(F)CN1C2CCC1CN(c1nc(Cl)nc3nc[nH]c13)C2,11%
OC1CCOC2(CCN(Cc3ccccc3OC(F)(F)F)CC2)C1 (configuration not stated),5.6µM*
Cc1nnc(-c2cc(-c3ccc(N4CCOCC4)cc3)ccn2)n1C1CCCCC1,-10%[44.1 µM]
Cc1noc(C)c1C(=O)N1CCn2c(nnc2-c2cncc(Br)c2)C1,-6%
Cc1ccc(C(C)(C)C)c(OCC(=O)NCCc2nc3ccccc3[nH]2)c1,4%
NS(=O)(=O)CCCC(=O)N1CCC(Cc2cccc(C(=O)O)c2)C1 (configuration not stated),0%
Fc1ccc(CCC2CCCNC2)cc1F (configuration not stated),7.1µM*
SMILES,Pf Dd2 growth
CCOc1ccccc1NC(=O)Nc1ccc2nc(N3CCN(C)CC3)cc(C)c2c1,0.45µM*
CS(=O)(=O)N1CCC(OC2CCN(C(=O)Nc3cccc(Cl)c3)CC2)CC1,i
O=C(c1ccc(=O)[nH]c1)N1C[C@@H](CO)[C@H](c2ccccn2)C1,11%
CCCc1nnc(C[C@@H]2C[C@@H](C(C)C)[C@H](CN3CC[C@H](NC(C)=O)C3)C=C2C)o1,5µM*
COc1ccccc1N1CCN(C(=O)[C@H]2CN3CCC2C[C@@H]3Cn2cc(-c3ccccc3)nn2)CC1 (some centres not stated),-21%
O=C(NCc1ccccn1)C1(CCO)CCN(c2ncccn2)C1 (configuration not stated),i
O=C(NCCc1ccncc1)C1c2ccccc2C(=O)N(Cc2ccccc2)C12CCCC2 (configuration not stated),-29%
Cn1cc(S(=O)(=O)N2CCCCC2)cc1C(=O)NCc1ccc(Cl)cc1,11µM*
COc1cccc(NC(=O)[C@@H]2C[C@@H](c3ccc(F)cc3)N(CCOc3ccccc3)C2)c1,-10%[44.1 µM]
CCOc1ccc(-c2nnc(SCC(=O)Nc3ccc(C)cc3Cl)o2)cc1,13%
COc1cc(C2N=C(N)Nc3nc4ccccc4n32)ccc1OCCC(C)C (configuration not stated),-25%
CCn1cc(S(=O)(=O)N2CCC(Cc3nncn3C)C2)cn1 (configuration not stated),15%
CCOC(=O)c1cccc(NC(=O)c2cc3sccc3n2Cc2ccc(Cl)cc2)c1,11µM*
CCCOc1ccc(C(=O)NCC(c2ccc(OC)cc2)N2CCCCC2)cc1 (configuration not stated),-25%
COc1ccc2c(CNCc3cccs3)c(C(=O)O)n(Cc3ccc(C)cc3)c2c1,-6%
CC1=C(C(=O)OCc2ccccc2)C(c2cccc(Cl)c2Cl)CC(=O)N1 (configuration not stated),17%
CCOC(=O)c1[nH]c(C)c(CCC(=O)N2CCN(c3cc(C)ccc3C)CC2)c1C,0.63µM*
CCOC(=O)c1ccc(N2C(=O)c3n[nH]c(-c4cccs4)c3C2c2cccc(OC)c2)cc1 (configuration not stated),3.5µM*
O=C(N[C@H]1CCN2C(=O)c3ccccc3NC(=O)[C@@H]2C1)c1ccccc1,i
O=C(Nc1cccc(F)c1)[C@@H]1C[C@@H](c2ccc(F)cc2)N([S+](=O)([O-])c2ccccc2)C1,-27%
Cc1cccc(-c2nc3c(c(SCc4ccccc4Cl)n2)Cc2c(CO)cnc(C)c2O3)c1,1%
O=C(c1ccco1)N1CCCC(CCc2cccc(F)c2)C1 (configuration not stated),-10%
O=C1Nc2ccc(-c3ccc4c(c3)OCO4)cc2C(=O)N2CCN(C(=O)COc3ccccc3)C[C@H]12,i
COc1ccc(-c2noc(CSc3nnc(-c4ccncc4)n3-c3ccccc3)n2)cc1,-7%
Cc1ccc(CNC(=O)CSc2nc3n[nH]c(C)c3c(=N)n2-c2ccccc2Cl)cc1,3.5µM*
SMILES,Pf Dd2 growth
COc1ccccc1N1CCN(C(=O)c2ccc3c(c2)N(Cc2ccccc2)C(=O)c2ccccc2S3(=O)=O)CC1,7.1µM*
Cc1ccccc1C(=O)NC1CCN(c2cc(-c3ccc(Cl)cc3)[nH]n2)C1 (configuration not stated),i
COc1ccccc1CN1C(=O)C(=O)c2cccc(C)c21,29%
O=C(CCCc1ccccc1)N1C[C@@H](CO)[C@H](c2ccncc2)C1,4%
O=C(O)c1cccc(CC2CCN(C(=O)c3ccc(Cn4cnnn4)cc3)C2)c1 (configuration not stated),-10%
O=C(NC[C@H]1O[C@@H](CC(=O)N2CCN(c3ccccc3)CC2)[C@H](O)[C@@H]1O)c1ccccc1,-11%
O=S(=O)(NC[C@H]1O[C@@H](CO)[C@@H](O)[C@H]1N1CCN(c2ccccc2)CC1)c1ccc(F)cc1,-25%
C1CCC(c2nc(CCOCC3CC3)no2)NC1 (configuration not stated),-4%
COc1ccc(O)cc1CN1CCC(Cc2ccc(C(=O)O)cc2)C1 (configuration not stated),-5%
COc1ccc(-c2noc(-c3cccn3CC(=O)Nc3cc(F)ccc3Cl)n2)cc1F,-10%
O=C(c1cncc(Br)c1)N1CCCC(Cc2nc(C3CCOCC3)no2)C1 (configuration not stated),10%
O=C([C@@H]1C[C@H](Oc2ccccc2)CN1C(=O)CC1CCCC1)N1CCCC1,i
Cc1ccc(NC(=O)c2c(C)oc3ccc(O)c(CN4CCCCCC4)c23)c(C)c1,1.1µM*
Cc1ccc(C)c(S(=O)(=O)NCCn2c(C)cnc2C2CCC2)c1,-15%
Cc1ccsc1C(=O)N1CCC2(CC1)CC(N(Cc1ccc(F)cc1)C1CC1)CCO2 (configuration not stated),10µM*
O=C(C1CCCCC1)N1CCC(N2CCCC(C(=O)N3CCCC3)C2)CC1 (configuration not stated),21%
O=C(c1cccc(-c2cccc(-n3cnnc3)c2)c1)N1CCCCC1,-15%
COCC1(CNc2cc(C3CC(O)C3)nc(C)n2)CCCC1 (configuration not stated),-27%
CC(C)(C)OC(=O)N1CCC(c2c(C(=O)N3CCN(c4ccccn4)CC3)cnn2-c2ccc(F)cc2)CC1,-5%
Cc1cc(=O)n(CC(=O)Nc2cc(Cl)ccc2C)c(-c2ccc(F)cc2)n1,-3%
CCNC(=O)N1CC[C@H]2CC(=O)N(c3ccccc3)CC[C@H]2C1,41%[44.1 µM]
Cc1cc(NC(=O)Cn2ccn3nc(-c4ccc(F)cc4)c(CO)c3c2=O)no1,-1%
CCNc1ncc(C(=O)N[C@H](c2cccs2)C2CC(O)C2)cn1 (some centres not stated),-25%
